The record followed here is article PMC11006913.

What all share (experiment): PBM; 200 nM protein, PBS
Common to all, as to conditions: dsDNA, one strand shown

Test [1] concerns the target HOXA4 (Homo sapiens, UniProt Q00056 201-287, W262R).
Test [2] concerns the target HOXB6 (Homo sapiens, UniProt P17509 132-218, K202E).
Test [3] addresses HOXA4 (Homo sapiens, UniProt Q00056 201-287, R217L).
Test [4] concerns the target ALX1 (Homo sapiens, UniProt Q15699 118-204, L144V).
Test [5] has as its target ALX3 (Homo sapiens, UniProt O95076 139-225, N203Q).
The target of test [6] is ALX1 (Homo sapiens, UniProt Q15699 118-204, L144R).
The target in test [7] is HOXA4 (Homo sapiens, UniProt Q00056 201-287).
The target of test [8] is ALX3 (Homo sapiens, UniProt O95076 139-225).
Test [9] has as its target ALX3 (Homo sapiens, UniProt O95076 139-225, L168Q).
Test [10] addresses ALX3 (Homo sapiens, UniProt O95076 139-225, L168V).
For test [11], the target named is NKX3-2 (Homo sapiens, UniProt P78367 192-278, P234S).
For test [12], the target named is ALX1 (Homo sapiens, UniProt Q15699 118-204).
Test [13] deals with HOXA4 (Homo sapiens, UniProt Q00056 201-287, W262F).
Test [14] deals with ALX3 (Homo sapiens, UniProt O95076 139-225, N203S).
Test [15] concerns the target HOXB6 (Homo sapiens, UniProt P17509 132-218).
Test [16] concerns the target NKX3-2 (Homo sapiens, UniProt P78367 192-278).
The target of test [17] is T1, SIX6 (Homo sapiens, UniProt O95475 114-200, L167I).
T1 sequence: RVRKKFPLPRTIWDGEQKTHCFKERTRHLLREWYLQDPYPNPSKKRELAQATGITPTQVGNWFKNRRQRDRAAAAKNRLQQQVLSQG

Test [18] deals with T2, SIX6 (Homo sapiens, UniProt O95475 114-200, L143M).
T2 sequence: T1 sequence with L30M, I54L

For test [19], the target named is T3, SIX6 (Homo sapiens, UniProt O95475 114-200, T139Q).
T3 sequence: T1 sequence with T26Q, I54L

Test [20] has as its target PRRX1 (Homo sapiens, UniProt P54821 80-166, F113S).
Test [21] has as its target HOXA2 (Homo sapiens, UniProt O43364 129-215, R185T).
The target in test [22] is MSX2 (Homo sapiens, UniProt P35548 130-214, R199I).
For test [23], the target named is HOXA2 (Homo sapiens, UniProt O43364 129-215, R185K).
Test [24] concerns the target MSX2 (Homo sapiens, UniProt P35548 130-214).
Test [25] deals with MSX2 (Homo sapiens, UniProt P35548 130-214, F161Y).
In test [26] the target is HOXA2 (Homo sapiens, UniProt O43364 129-215, Y150S).
Test [27] deals with PRRX1 (Homo sapiens, UniProt P54821 80-166).
Test [28] deals with HOXA2 (Homo sapiens, UniProt O43364 129-215).
The target of test [29] is HOXC9 (Homo sapiens, UniProt P31274 178-260, K195R).
Test [30] has as its target HOXC9 (Homo sapiens, UniProt P31274 178-260).
The target of test [31] is HOXC9 (Homo sapiens, UniProt P31274 178-260, R193K).
In test [32] the target is HOXC9 (Homo sapiens, UniProt P31274 178-260, R222W).
Test [33] addresses T4, SIX6 (Homo sapiens, UniProt O95475 114-200).
T4 sequence: T1 sequence with I54L

Test [34] addresses HOXA7 (Homo sapiens, UniProt P31268 116-202).
Test [35] concerns the target HOXC10 (Homo sapiens, UniProt Q9NYD6 254-340).
Test [36] addresses HOXC10 (Homo sapiens, UniProt Q9NYD6 254-340, K271E).
The target of test [37] is PROP1 (Homo sapiens, UniProt O75360 56-141).
In test [38] the target is PROP1 (Homo sapiens, UniProt O75360 56-141, R99H).
The target of test [39] is PROP1 (Homo sapiens, UniProt O75360 56-141, F88S).
For test [40], the target named is HOXA7 (Homo sapiens, UniProt P31268 116-202, W177C).

Where a chain is given by its changes, count along the chain named.

Chain of HOXA4 (Homo sapiens, UniProt Q00056 201-287, W262F) (Q00056 201-287 W262F): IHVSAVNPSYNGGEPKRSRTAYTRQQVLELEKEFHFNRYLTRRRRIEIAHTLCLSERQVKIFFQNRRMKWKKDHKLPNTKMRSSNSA
Chain of HOXA4 (Homo sapiens, UniProt Q00056 201-287) (Q00056 201-287): as the sequence (Q00056 201-287 W262F) above, with F62W counted along it
Chain of HOXA4 (Homo sapiens, UniProt Q00056 201-287, R217L) (Q00056 201-287 R217L): as the sequence (Q00056 201-287 W262F) above, with R17L, F62W counted along it
Chain of HOXA4 (Homo sapiens, UniProt Q00056 201-287, W262R) (Q00056 201-287 W262R): as the sequence (Q00056 201-287 W262F) above, with F62R counted along it
Chain of ALX3 (Homo sapiens, UniProt O95076 139-225, L168Q) (O95076 139-225 L168Q): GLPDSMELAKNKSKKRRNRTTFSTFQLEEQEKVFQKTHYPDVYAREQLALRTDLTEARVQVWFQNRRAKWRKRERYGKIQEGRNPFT
Chain of ALX3 (Homo sapiens, UniProt O95076 139-225, L168V) (O95076 139-225 L168V): as the sequence (O95076 139-225 L168Q) above, with Q30V counted along it
Chain of ALX3 (Homo sapiens, UniProt O95076 139-225, N203S) (O95076 139-225 N203S): as the sequence (O95076 139-225 L168Q) above, with Q30L, N65S counted along it
Chain of ALX3 (Homo sapiens, UniProt O95076 139-225) (O95076 139-225): as the sequence (O95076 139-225 L168Q) above, with Q30L counted along it
Chain of ALX3 (Homo sapiens, UniProt O95076 139-225, N203Q) (O95076 139-225 N203Q): as the sequence (O95076 139-225 L168Q) above, with Q30L, N65Q counted along it
Chain of MSX2 (Homo sapiens, UniProt P35548 130-214, F161Y) (P35548 130-214 F161Y): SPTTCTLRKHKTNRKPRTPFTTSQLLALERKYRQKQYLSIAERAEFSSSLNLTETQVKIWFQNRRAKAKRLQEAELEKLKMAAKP
Chain of PROP1 (Homo sapiens, UniProt O75360 56-141) (O75360 56-141): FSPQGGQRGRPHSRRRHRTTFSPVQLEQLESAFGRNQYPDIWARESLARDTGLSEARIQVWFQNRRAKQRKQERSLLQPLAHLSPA
Chain of HOXC9 (Homo sapiens, UniProt P31274 178-260) (P31274 178-260): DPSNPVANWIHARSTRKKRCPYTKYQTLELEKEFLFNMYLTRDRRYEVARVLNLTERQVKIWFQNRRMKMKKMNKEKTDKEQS
Chain of HOXA2 (Homo sapiens, UniProt O43364 129-215, R185T) (O43364 129-215 R185T): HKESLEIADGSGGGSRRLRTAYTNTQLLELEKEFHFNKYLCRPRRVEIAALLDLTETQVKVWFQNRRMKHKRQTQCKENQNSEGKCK
Chain of ALX1 (Homo sapiens, UniProt Q15699 118-204, L144R) (Q15699 118-204 L144R): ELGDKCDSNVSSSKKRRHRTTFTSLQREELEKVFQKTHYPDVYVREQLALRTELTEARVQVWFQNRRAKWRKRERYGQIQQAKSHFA
Chain of PRRX1 (Homo sapiens, UniProt P54821 80-166) (P54821 80-166): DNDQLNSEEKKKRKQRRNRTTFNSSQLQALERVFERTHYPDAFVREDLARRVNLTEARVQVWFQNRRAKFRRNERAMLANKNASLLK
Chain of HOXA7 (Homo sapiens, UniProt P31268 116-202) (P31268 116-202): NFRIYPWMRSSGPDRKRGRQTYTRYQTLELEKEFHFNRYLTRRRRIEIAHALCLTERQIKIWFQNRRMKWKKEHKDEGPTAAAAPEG
Chain of HOXA7 (Homo sapiens, UniProt P31268 116-202, W177C) (P31268 116-202 W177C): as the sequence (P31268 116-202) above, with W62C counted along it
Chain of PROP1 (Homo sapiens, UniProt O75360 56-141, F88S) (O75360 56-141 F88S): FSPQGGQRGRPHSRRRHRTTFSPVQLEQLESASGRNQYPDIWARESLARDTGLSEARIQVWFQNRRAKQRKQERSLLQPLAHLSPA
Chain of NKX3-2 (Homo sapiens, UniProt P78367 192-278) (P78367 192-278): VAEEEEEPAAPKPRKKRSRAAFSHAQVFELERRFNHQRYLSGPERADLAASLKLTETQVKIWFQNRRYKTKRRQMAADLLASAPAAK
Chain of HOXA2 (Homo sapiens, UniProt O43364 129-215, R185K) (O43364 129-215 R185K): as the sequence (O43364 129-215 R185T) above, with T57K counted along it
Chain of HOXC10 (Homo sapiens, UniProt Q9NYD6 254-340, K271E) (Q9NYD6 254-340 K271E): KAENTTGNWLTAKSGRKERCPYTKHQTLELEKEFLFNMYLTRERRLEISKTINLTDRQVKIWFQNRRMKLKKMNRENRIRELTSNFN
Chain of HOXA2 (Homo sapiens, UniProt O43364 129-215, Y150S) (O43364 129-215 Y150S): as the sequence (O43364 129-215 R185T) above, with Y22S, T57R counted along it
Chain of MSX2 (Homo sapiens, UniProt P35548 130-214, R199I) (P35548 130-214 R199I): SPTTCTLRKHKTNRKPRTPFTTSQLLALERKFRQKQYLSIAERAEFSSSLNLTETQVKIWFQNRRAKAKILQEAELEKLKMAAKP
Chain of PRRX1 (Homo sapiens, UniProt P54821 80-166, F113S) (P54821 80-166 F113S): as the sequence (P54821 80-166) above, with F34S counted along it
Chain of HOXC9 (Homo sapiens, UniProt P31274 178-260, R193K) (P31274 178-260 R193K): as the sequence (P31274 178-260) above, with R16K counted along it
Chain of PROP1 (Homo sapiens, UniProt O75360 56-141, R99H) (O75360 56-141 R99H): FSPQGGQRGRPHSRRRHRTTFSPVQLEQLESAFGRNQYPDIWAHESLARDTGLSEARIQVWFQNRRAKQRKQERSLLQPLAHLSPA
Chain of MSX2 (Homo sapiens, UniProt P35548 130-214) (P35548 130-214): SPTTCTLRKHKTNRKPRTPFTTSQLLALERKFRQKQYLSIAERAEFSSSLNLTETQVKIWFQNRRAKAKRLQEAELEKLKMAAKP
Chain of HOXC9 (Homo sapiens, UniProt P31274 178-260, K195R) (P31274 178-260 K195R): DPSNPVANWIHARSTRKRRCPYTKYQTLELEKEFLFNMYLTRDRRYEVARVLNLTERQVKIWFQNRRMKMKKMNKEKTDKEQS
Chain of NKX3-2 (Homo sapiens, UniProt P78367 192-278, P234S) (P78367 192-278 P234S): as the sequence (P78367 192-278) above, with P43S counted along it
Chain of HOXC10 (Homo sapiens, UniProt Q9NYD6 254-340) (Q9NYD6 254-340): as the sequence (Q9NYD6 254-340 K271E) above, with E18K counted along it
Chain of HOXA2 (Homo sapiens, UniProt O43364 129-215) (O43364 129-215): as the sequence (O43364 129-215 R185T) above, with T57R counted along it
Chain of ALX1 (Homo sapiens, UniProt Q15699 118-204, L144V) (Q15699 118-204 L144V): as the sequence (Q15699 118-204 L144R) above, with R27V counted along it
Chain of HOXB6 (Homo sapiens, UniProt P17509 132-218, K202E) (P17509 132-218 K202E): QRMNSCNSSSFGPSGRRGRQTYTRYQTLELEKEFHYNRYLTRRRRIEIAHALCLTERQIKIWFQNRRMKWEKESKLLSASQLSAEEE
Chain of ALX1 (Homo sapiens, UniProt Q15699 118-204) (Q15699 118-204): as the sequence (Q15699 118-204 L144R) above, with R27L counted along it
Chain of HOXB6 (Homo sapiens, UniProt P17509 132-218) (P17509 132-218): as the sequence (P17509 132-218 K202E) above, with E71K counted along it
Chain of HOXC9 (Homo sapiens, UniProt P31274 178-260, R222W) (P31274 178-260 R222W): as the sequence (P31274 178-260) above, with R45W counted along it

On to CAGCCTCC, for which the binding signal with HOXA4 [1] was 9.65 upbm affinity estimate (log intensity, higher = more binding, comparable within an allelic series); with HOXB6 [2], 8.86 upbm affinity estimate (log intensity, higher = more binding, comparable within an allelic series); in the test with HOXA4 [3] it was 9.73 upbm affinity estimate (log intensity, higher = more binding, comparable within an allelic series); with ALX1 [4], 6.61 upbm affinity estimate (log intensity, higher = more binding, comparable within an allelic series); with ALX3 [5], 7.63 upbm affinity estimate (log intensity, higher = more binding, comparable within an allelic series); with ALX1 [6] it was 6.48 upbm affinity estimate (log intensity, higher = more binding, comparable within an allelic series). For the same sequence, the binding signal was 9.62 upbm affinity estimate (log intensity, higher = more binding, comparable within an allelic series) with HOXA4 [7]; 7.74 upbm affinity estimate (log intensity, higher = more binding, comparable within an allelic series) with ALX3 [8]; 7.64 upbm affinity estimate (log intensity, higher = more binding, comparable within an allelic series) with ALX3 [9]; 7.62 upbm affinity estimate (log intensity, higher = more binding, comparable within an allelic series) with ALX3 [10]; 10.7 upbm affinity estimate (log intensity, higher = more binding, comparable within an allelic series) with NKX3-2 [11]; 6.39 upbm affinity estimate (log intensity, higher = more binding, comparable within an allelic series) with ALX1 [12]. Besides, the binding signal with HOXA4 [13] is 9.71 upbm affinity estimate (log intensity, higher = more binding, comparable within an allelic series); with ALX3 [14], 7.61 upbm affinity estimate (log intensity, higher = more binding, comparable within an allelic series); with HOXB6 [15], 8.88 upbm affinity estimate (log intensity, higher = more binding, comparable within an allelic series); in the test with NKX3-2 [16] it was 10.7 upbm affinity estimate (log intensity, higher = more binding, comparable within an allelic series).
Take GGATCACA: the binding signal with SIX6 [17] is 11.1 upbm affinity estimate (log intensity, higher = more binding, comparable within an allelic series); in the test with SIX6 [18] it was 10.9 upbm affinity estimate (log intensity, higher = more binding, comparable within an allelic series); with SIX6 [19], 11.2 upbm affinity estimate (log intensity, higher = more binding, comparable within an allelic series).
As for CCCCCCAG, the binding signal with HOXA4 [1] was 9.46 upbm affinity estimate (log intensity, higher = more binding, comparable within an allelic series); with PRRX1 [20], 9 upbm affinity estimate (log intensity, higher = more binding, comparable within an allelic series); with HOXA2 [21], 6.72 upbm affinity estimate (log intensity, higher = more binding, comparable within an allelic series); in the test with HOXA4 [3], 9.39 upbm affinity estimate (log intensity, higher = more binding, comparable within an allelic series); with MSX2 [22], 9.41 upbm affinity estimate (log intensity, higher = more binding, comparable within an allelic series); in the test with HOXA2 [23], 9.81 upbm affinity estimate (log intensity, higher = more binding, comparable within an allelic series). The binding signal with HOXA4 [7] is 9.42 upbm affinity estimate (log intensity, higher = more binding, comparable within an allelic series); with MSX2 [24] it was 9.49 upbm affinity estimate (log intensity, higher = more binding, comparable within an allelic series); in the test with MSX2 [25] it was 9.5 upbm affinity estimate (log intensity, higher = more binding, comparable within an allelic series); with HOXA2 [26] it was 10.1 upbm affinity estimate (log intensity, higher = more binding, comparable within an allelic series); with HOXA4 [13] it was 9.4 upbm affinity estimate (log intensity, higher = more binding, comparable within an allelic series); in the test with PRRX1 [27], 9.37 upbm affinity estimate (log intensity, higher = more binding, comparable within an allelic series). The binding signal with HOXA2 [28] was 6.91 upbm affinity estimate (log intensity, higher = more binding, comparable within an allelic series).
Consider GACCCTCC, for which the binding signal with HOXA4 [1] is 9.82 upbm affinity estimate (log intensity, higher = more binding, comparable within an allelic series); in the test with HOXC9 [29], 9.64 upbm affinity estimate (log intensity, higher = more binding, comparable within an allelic series); with HOXA4 [3], 9.94 upbm affinity estimate (log intensity, higher = more binding, comparable within an allelic series); with HOXC9 [30], 9.69 upbm affinity estimate (log intensity, higher = more binding, comparable within an allelic series); with HOXC9 [31] it was 9.67 upbm affinity estimate (log intensity, higher = more binding, comparable within an allelic series); with HOXA4 [7] it was 9.94 upbm affinity estimate (log intensity, higher = more binding, comparable within an allelic series). The binding signal was 9.65 upbm affinity estimate (log intensity, higher = more binding, comparable within an allelic series) in the test with HOXC9 [32] and 9.9 upbm affinity estimate (log intensity, higher = more binding, comparable within an allelic series) with HOXA4 [13].
In the case of ATACTAAC, the binding signal with SIX6 [17] is 10.1 upbm affinity estimate (log intensity, higher = more binding, comparable within an allelic series); with SIX6 [33] it was 10.1 upbm affinity estimate (log intensity, higher = more binding, comparable within an allelic series).
Turning to CCCCCTTC, the binding signal was 9.36 upbm affinity estimate (log intensity, higher = more binding, comparable within an allelic series) with HOXA4 [1]; 7.86 upbm affinity estimate (log intensity, higher = more binding, comparable within an allelic series) with HOXA7 [34]; 9.64 upbm affinity estimate (log intensity, higher = more binding, comparable within an allelic series) in the test with HOXC10 [35]; 9.27 upbm affinity estimate (log intensity, higher = more binding, comparable within an allelic series) with HOXA4 [3]; 7.42 upbm affinity estimate (log intensity, higher = more binding, comparable within an allelic series) with ALX3 [5]; 9.19 upbm affinity estimate (log intensity, higher = more binding, comparable within an allelic series) with HOXA4 [7]. The binding signal with HOXC10 [36] is 9.78 upbm affinity estimate (log intensity, higher = more binding, comparable within an allelic series); in the test with ALX3 [8], 7.43 upbm affinity estimate (log intensity, higher = more binding, comparable within an allelic series); with PROP1 [37], 6.16 upbm affinity estimate (log intensity, higher = more binding, comparable within an allelic series); with PROP1 [38] it was 5.96 upbm affinity estimate (log intensity, higher = more binding, comparable within an allelic series); with ALX3 [9], 7.31 upbm affinity estimate (log intensity, higher = more binding, comparable within an allelic series); with ALX3 [10], 7.27 upbm affinity estimate (log intensity, higher = more binding, comparable within an allelic series). In addition, the binding signal with PROP1 [39] was 5.76 upbm affinity estimate (log intensity, higher = more binding, comparable within an allelic series); in the test with HOXA7 [40] it was 8.09 upbm affinity estimate (log intensity, higher = more binding, comparable within an allelic series); with HOXA4 [13] it was 9.31 upbm affinity estimate (log intensity, higher = more binding, comparable within an allelic series); with ALX3 [14], 7.33 upbm affinity estimate (log intensity, higher = more binding, comparable within an allelic series).
